{
  "source": "paper PMC7819943",
  "about": "“Rice protein-binding microarrays: a tool to detect cis-acting elements near promoter regions in rice”",
  "note": "Over roughly 39,000 sequences, “fluorescence intensity (a.u.)” has its median near 4,300; the highest 2% begin near 39,000. The full list was thinned out, with the highest values kept by preference.",
  "data": [
    {"biological_target": "T1, OsSMF1 (Oryza sativa, UniProt Q6ZLB0 1-436)", "T1 sequence": "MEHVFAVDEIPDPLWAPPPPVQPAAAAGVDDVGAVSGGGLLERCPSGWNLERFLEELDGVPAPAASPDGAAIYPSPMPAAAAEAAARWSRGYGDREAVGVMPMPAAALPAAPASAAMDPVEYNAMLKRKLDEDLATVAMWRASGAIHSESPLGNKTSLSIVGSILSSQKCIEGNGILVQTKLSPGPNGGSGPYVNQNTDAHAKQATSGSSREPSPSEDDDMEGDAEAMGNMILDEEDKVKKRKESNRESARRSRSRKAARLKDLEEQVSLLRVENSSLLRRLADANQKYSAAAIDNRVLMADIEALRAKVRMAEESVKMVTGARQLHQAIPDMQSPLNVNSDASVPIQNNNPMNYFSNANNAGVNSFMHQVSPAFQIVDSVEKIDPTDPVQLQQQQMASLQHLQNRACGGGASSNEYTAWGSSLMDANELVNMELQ", "assay": "protein-binding microarray (RPBM); PBS, 2% BSA, 51.3 ng/ul salmon testes DNA, 50 uM zinc acetate, 200 nM TF, 25 C, 1 h; high values mean tight binding", "settings": "protein: recombinant; tags: N-terminal polyhistidine and DsRed monomer fusion (pET32a); chain copies: 2; label: CyDye5-dUTP incorporated in the synthesized complementary strand; 3' TTTTT single-stranded linker to array surface; dsDNA, one strand shown", "in_short": "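Per-feature fluorescence intensity (arbitrary units), read on an Axon 4000B scanner, is the binding signal. Transcription factors carrying an N-terminal polyhistidine tag and DsRed fusion were expressed in E. coli BL21-CodonPlus and purified on Ni–NTA. A custom Agilent array, made double-stranded by primer extension with Cy5-dUTP and blocked with 2% BSA, was incubated with 200 nM protein in PBS, 2% BSA, salmon testes DNA and 50 µM zinc acetate at 25 °C for 1 h and then washed.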", "values": [
      {"sequence": "AGTTGACGTGGCATACTGACACGTGGGCCCCATGTGGGTTCGGAGTCACCTAGTGCAG", "binding signal": "24900 fluorescence intensity (a.u.)"},
      {"sequence": "ATTTAACTGCATAGAAGTGTATAAGTAAAATAATTTATTCCGGAGTCACCTAGTGCAG", "binding signal": "4320 fluorescence intensity (a.u.)"},
      {"sequence": "AGTTAATGGAGGAGCCACCGCCACGTAAGTGCCACGTAGGCGGAGTCACCTAGTGCAG", "binding signal": "56200 fluorescence intensity (a.u.)"},
      {"sequence": "TCGGCGGCGAACTTCCCCGCCGACGTGCCAGATCTCAAACCGGAGTCACCTAGTGCAG", "binding signal": "4610 fluorescence intensity (a.u.)"},
      {"sequence": "CGAAATAAGTAATTTACAGGGCTTTCTCTCTCTCGCTCACCGGAGTCACCTAGTGCAG", "binding signal": "64400 fluorescence intensity (a.u.)"},
      {"sequence": "ATTCATATATATATATACACACACACTTACTTTGTATATGCGGAGTCACCTAGTGCAG", "binding signal": "3190 fluorescence intensity (a.u.)"},
      {"sequence": "CCCACGGGATTGTCGGTCCCTCGTTTTGGTGATGCAGGACCGGAGTCACCTAGTGCAG", "binding signal": "3570 fluorescence intensity (a.u.)"},
      {"sequence": "CATAGATCTTTTGACTAGGTTTTCGTTCCACGTGGCATCACGGAGTCACCTAGTGCAG", "binding signal": "12900 fluorescence intensity (a.u.)"},
      {"sequence": "GGGATGGCCAGATTGGAACTCAGCAGACTCGCTGATGACTCGGAGTCACCTAGTGCAG", "binding signal": "3800 fluorescence intensity (a.u.)"},
      {"sequence": "TTGTCCCTATAATAATATGTCACTCAAAATTGCTAATAAACGGAGTCACCTAGTGCAG", "binding signal": "3400 fluorescence intensity (a.u.)"},
      {"sequence": "GATGTACTCGAGTATCTTCCCCTTCCTAGTTCCTTCCCTTCGGAGTCACCTAGTGCAG", "binding signal": "13900 fluorescence intensity (a.u.)"},
      {"sequence": "GATGCAAAGAGAGCTACTAGCTGAGTTGGATGGAATTAACCGGAGTCACCTAGTGCAG", "binding signal": "5550 fluorescence intensity (a.u.)"},
      {"sequence": "AAGTAGGCGTAGTTAAATCAAATGAGTGCTGTGCTGTCCACGGAGTCACCTAGTGCAG", "binding signal": "3400 fluorescence intensity (a.u.)"},
      {"sequence": "CCGTCGCCGTCGGCACCGCCGCCGGAGCTCCTCCCTGCTCCGGAGTCACCTAGTGCAG", "binding signal": "3220 fluorescence intensity (a.u.)"},
      {"sequence": "ATCTACTGATTTACAACCTCCTTAATTAACAAGCACGGGTCGGAGTCACCTAGTGCAG", "binding signal": "24600 fluorescence intensity (a.u.)"},
      {"sequence": "ACTCCTCGGATAGGCGATGGCGGCCGCGGTCACCGCGCCACGGAGTCACCTAGTGCAG", "binding signal": "3370 fluorescence intensity (a.u.)"},
      {"sequence": "AAGCTGTTTCACAAGGCAGTTTTGCATACGTGGCGGGCTGCGGAGTCACCTAGTGCAG", "binding signal": "21500 fluorescence intensity (a.u.)"},
      {"sequence": "AGGAAGGAAGGAAGCAAAATGCTGACGTGTACATAAACCGCGGAGTCACCTAGTGCAG", "binding signal": "16000 fluorescence intensity (a.u.)"},
      {"sequence": "CACCCACGAGCACACCCGTACCAGGGGACGAGGAGGTGGACGGAGTCACCTAGTGCAG", "binding signal": "38300 fluorescence intensity (a.u.)"},
      {"sequence": "GGTGTGGAGGGGTTGGACCAGAGCACGACGACGGCGAGGACGGAGTCACCTAGTGCAG", "binding signal": "45100 fluorescence intensity (a.u.)"},
      {"sequence": "CTAGACGCCGGCGACGACGAGGGTGGTTGGGTTGTGGATACGGAGTCACCTAGTGCAG", "binding signal": "3740 fluorescence intensity (a.u.)"},
      {"sequence": "CGCATACCGGCCAGAAACACGACGGCGACGAGGTGCACTACGGAGTCACCTAGTGCAG", "binding signal": "41500 fluorescence intensity (a.u.)"},
      {"sequence": "CACCGCGACGCACATACCCACCCGCCGGCCACGCACGAGACGGAGTCACCTAGTGCAG", "binding signal": "4460 fluorescence intensity (a.u.)"},
      {"sequence": "CGGTGCGAGGTACTACGTCAAGGCGTACGAGGCCAGGTACCGGAGTCACCTAGTGCAG", "binding signal": "3140 fluorescence intensity (a.u.)"},
      {"sequence": "AGAGGGCGTGTACTCGTGACATCGTGTGTGTGCGTGTGCGCGGAGTCACCTAGTGCAG", "binding signal": "6670 fluorescence intensity (a.u.)"},
      {"sequence": "TTACTACACGGATCGCGGTCACGTCACGTGGTCCATAGTCCGGAGTCACCTAGTGCAG", "binding signal": "6690 fluorescence intensity (a.u.)"},
      {"sequence": "CTTTCCCTATCTTTCTCCTCATCATATGTGTCATGATGCACGGAGTCACCTAGTGCAG", "binding signal": "9020 fluorescence intensity (a.u.)"},
      {"sequence": "AGCTATCATGTAAGCGTCACGTCAATGCGATGCAGGGGCGCGGAGTCACCTAGTGCAG", "binding signal": "4630 fluorescence intensity (a.u.)"},
      {"sequence": "TTTAGTGGCAGTCTTATAATAACGATTCAAAATAGTGGCACGGAGTCACCTAGTGCAG", "binding signal": "3190 fluorescence intensity (a.u.)"},
      {"sequence": "TAACAAATAACCTTAAGTCCTTAACAAATAATAAGTGCACCGGAGTCACCTAGTGCAG", "binding signal": "3190 fluorescence intensity (a.u.)"},
      {"sequence": "ACAAATAAATCCTTAAATACACTAACTATCGAATGCACGCCGGAGTCACCTAGTGCAG", "binding signal": "41300 fluorescence intensity (a.u.)"},
      {"sequence": "AATATACAACACTATATTATTAATGCAGTCCAATCGATATCGGAGTCACCTAGTGCAG", "binding signal": "37000 fluorescence intensity (a.u.)"},
      {"sequence": "CCCGCCGTCGCCGGGGAAGACGACACGCCCGCCGTCCTTGCGGAGTCACCTAGTGCAG", "binding signal": "3580 fluorescence intensity (a.u.)"},
      {"sequence": "ACATTGACTCAGCCACCACGTCACCTAAAATCGGGAACAGCGGAGTCACCTAGTGCAG", "binding signal": "13000 fluorescence intensity (a.u.)"},
      {"sequence": "CACGATTGCTCGGTGAGCACTGAGCAGTGACCTCATTCGGCGGAGTCACCTAGTGCAG", "binding signal": "3820 fluorescence intensity (a.u.)"},
      {"sequence": "GACGCGTACGCACGGTGGGACGCGGTGGTGGGGTGCTGGGCGGAGTCACCTAGTGCAG", "binding signal": "3920 fluorescence intensity (a.u.)"},
      {"sequence": "TGGTAGGGAAGCAGGTGGAAGGAGGACAGGAAGGCCCAATCGGAGTCACCTAGTGCAG", "binding signal": "34000 fluorescence intensity (a.u.)"},
      {"sequence": "ATAGGAAGGGAAGCAACGGAGGAGGAGATCGGCTGGTGGTCGGAGTCACCTAGTGCAG", "binding signal": "7740 fluorescence intensity (a.u.)"},
      {"sequence": "AGCTGGACAAGATCGGAATAGTAGGCCAGGCCCAAAGCAACGGAGTCACCTAGTGCAG", "binding signal": "49400 fluorescence intensity (a.u.)"},
      {"sequence": "AAGAACGCCTTCGCGTGGGCCGCCGTCATCGGGATGTGGACGGAGTCACCTAGTGCAG", "binding signal": "3220 fluorescence intensity (a.u.)"},
      {"sequence": "CTCACTCGCTTGCGCTTCACCTCGCGGCATCGACTTCCTACGGAGTCACCTAGTGCAG", "binding signal": "3630 fluorescence intensity (a.u.)"},
      {"sequence": "TTAAATGGTCATTCCTGTGTTTTACAATCATATATCTTACCGGAGTCACCTAGTGCAG", "binding signal": "3990 fluorescence intensity (a.u.)"}
    ]}
  ]
}
